Data as given in PubChem BioAssay (NCATS).
“And” between values parts separate entries of the source, which are not always exact repeats. Equal entries are not always repeated. Records with an inconclusive call do not appear. The source made the active and inactive calls. Unless noted, calls come from the whole dose curve; as a rule, active = well fitted curve in the direction sought with a large enough effect; inconclusive = small, poorly fitted or top-dose-only effect, or another doubt; inactive = no such curve, though single readings can be large; an effect the other way counts as inactive or inconclusive.

Key:
[1] = Cell Viability - HepG2 (AID 433; calls by dose curve;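 note: potency is the fitted concentration of half-maximal effect; potency for ATP loss meaning cytotoxicity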); settings: qHTS
How it was run: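 In this qHTS format, a 40 h, 37 °C compound incubation of HepG2 cells in complete medium precedes a 20 min CellTiter-Glo step at room temperature. Tamoxifen and doxorubicin serve as positive controls; Hill-equation fits yield AC50.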

[2] = Cell Viability - MRC5 (AID 434; calls by dose curve;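 note: potency is the fitted concentration of half-maximal effect; potency reflects cytotoxicity seen as loss of intracellular ATP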); settings: MRC5 lung fibroblast viability, qHTS
How it was run: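 AC50 values come from Hill-equation fits of intracellular ATP loss, measured by CellTiter-Glo luminescence. Normal lung fibroblasts (MRC5) had 40 hr compound treatment at 37 C, normalized between DMSO and 100 uM tamoxifen.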

[3] = Cell Viability - SK-N-SH (AID 435; calls by dose curve;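 note: potency is the fitted concentration of half-maximal effect; compound exposure lasted 40 h at 37 °C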); settings: SK-N-SH neuroblastoma cell viability qHTS
How it was run: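 Human neuroblastoma line, 40 h exposure at 37 °C, ATP quantified via luciferase luminescence; DMSO and 100 uM tamoxifen define 0 and 100% inhibition for AC50 fitting.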

[4] = Cell Viability - HUV-EC-C (AID 542); settings: HUV-EC-C endothelial cell viability, qHTS; series mostly up to 92.2 µM; note: % is set by controls: 0 for no effect and ±100 for the full control effect; nearly all actives have a fitted effect of over 35% in size
How it was run: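 Cells were seeded at 1000 per well and incubated 5 hr at 37 °C before compound addition. After 40 hr at 37 °C, CellTiter-Glo reagent was added for 20 min and luminescence read. AC50 values came from Hill-equation modelling.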

[5] = Cell Viability - Renal Proximal Tubule (AID 545); settings: renal proximal tubule cells viability; at 91.7 µM (top of the series), primary cells of rat origin unless noted; note: nearly all actives have a fitted effect of over 40% in size
How it was run: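 In this qHTS format, normal rat kidney-derived proximal tubule cells in complete culture medium receive compound titrations, then sit 40 hours at 37 °C before luciferase-based ATP quantitation; potency is reported as AC50 from concentration-response curves.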

[6] = Cell Viability - Mesenchymal (AID 546); settings: mesenchymal cells viability, qHTS; series mostly up to 91.7 µM;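 note: cells exposed to compound for 40 hours before reading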
How it was run: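 CellTiter-Glo luminescence (intracellular ATP, 20 min room temperature) after 40 hr compound exposure at 37 °C of 1000 glomerulus-derived human kidney mesenchymal cells/well; AC50 values obtained by fitting qHTS concentration-response data to the Hill equation.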

[7] = Cellular Toxicity (caspase-3) Jurkat (AID 655); settings: Jurkat caspase-3 activation, luminescence, DMSO = 0%, tamoxifen = 100%; at 92.2 µM (top of the series);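 note: cells exposed to compound for 16 h at 37 °C before reading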
How it was run: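 qHTS in human Jurkat T-cell leukemia line: 16 hr compound treatment at 37 °C, caspase-3/7 activity measured by Caspase-Glo luminescence. AC50 derived from Hill equation.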

[8] = Cellular Toxicity (caspase-3) HUV-EC-C (AID 656); settings: HUV-EC-C cells, caspase-3 activation (apoptosis), vehicle = 0, 100 µM tamoxifen = 100%; series mostly up to 92.2 µM
How it was run: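 Concentration-dependent caspase 3/7 induction was assessed in HUV-EC-C cells exposed for 16 hours. Data scaled between DMSO and tamoxifen (100 uM) controls.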

[9] = Cellular Toxicity (caspase-3) SHSY5Y (AID 657); settings: SH-SY5Y caspase-3 activation, DMSO zero, 10 µM staurosporine = 100%; series mostly up to 91.7 µM;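 note: cells exposed to compound for 16 hours at 37 °C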
How it was run: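 Readout: caspase-cleaved peptide-aminoluciferin substrate driving luciferase light in SH-SY5Y neuroblastoma cells after 16 h treatment. Response normalized to DMSO and 10 uM staurosporine controls.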

[10] = Cellular Toxicity (caspase-3) BJ (AID 658); settings: BJ fibroblasts, luminescence, normalized: DMSO 0%, staurosporine 100%; series mostly up to 91.7 µM
How it was run: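 Caspase-Glo 3/7 luminescence, read 1 hr after reagent at room temperature, in normal BJ fibroblasts exposed 16 hours at 37 °C. AC50 values from Hill-equation concentration-response, scaled between DMSO basal and 10 uM staurosporine as 100%.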

[11] = Cellular Toxicity (caspase-3) MRC-5 (AID 659); settings: MRC-5 cells, luminescence, normalized: DMSO 0%, 10 µM staurosporine 100%; series mostly up to 91.7 µM
How it was run: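 Luminescent Caspase-Glo 3/7 read-out (1 h, room temperature) after a 16 h, 37 °C compound exposure of MRC-5 lung fibroblasts at 1500 cells/well. Concentration-response AC50 from Hill equation; 0% DMSO, 100% 10 uM staurosporine.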

[12] = Cellular Toxicity (caspase-3) Mesangial (AID 660); settings: mesangial cells, normalized: DMSO 0%, 100 µM tamoxifen 100%; series mostly up to 91.7 µM;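 note: combined caspase 3 and 7 activity read by Caspase-Glo luminescence; cells exposed to compound for 16 h before the caspase read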
How it was run: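 Seed cells derived from normal human renal glomeruli, incubate 5 h, add compounds across concentrations and incubate 16 h at 37 °C. Caspase 3/7 activation is then quantified by luciferase light, with AC50 derived by Hill modeling.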

[13] = Cellular Toxicity (caspase-3) SK-N-SH (AID 661); settings: SK-N-SH caspase-3 activation, qHTS, DMSO as zero, staurosporine as full; series mostly up to 91.7 µM
How it was run: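 Cells were seeded and incubated 5 hr at 37 °C, dosed with compound over a concentration range for 16 hr, then given Caspase-Glo 3/7 reagent for 1 hr at room temperature before luminescence reading.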

[14] = Cellular Toxicity (caspase-3) H-4-II-E (AID 663); settings: H-4-II-E rat hepatoma, scaled: DMSO 0%, 100 µM tamoxifen 100%; series mostly up to 92.2 µM;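 note: cells exposed to compound for 16 hr before readout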
How it was run: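 Caspase 3/7 activation measured by luminescent aminoluciferin substrate cleavage after 16 hr compound treatment of H-4-II-E cells in complete medium. Increase normalized between DMSO (basal) and 100 uM tamoxifen (100%); Hill-equation AC50 from concentration-response.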

[15] = Cellular Toxicity (caspase-3) Renal Proximal Tubule (AID 667); settings: renal proximal tubule cells; at 91.7 µM (top of the series), primary cells freshly taken from rat, solvent-only wells 0%, staurosporine 100% unless noted;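 note: cells exposed to compound for 16 hours at 37 °C before detection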
How it was run: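 Caspase-Glo 3/7 read-out, rat primary kidney proximal tubule cells. Compound exposure 16 h, 37 °C; detection after 1 h at RT. Activity scaled to DMSO and 10 uM staurosporine.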

[16] = MultiTox-Fluor Cytotoxicity Assay - LYMP1-001 - Dead Cells (AID 946); settings: LYMP1-001 lymphoblastoid cells, dead-cell protease fluorescence; series mostly up to 92.2 µM
How it was run: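 Seed 2500 LYMP1-001 cells/well, incubate 5 hr at 37 C; add compound, 16 hr at 37 C; add MultiTox-Fluor reagent, 60 min RT; read dead-cell fluorescence Ex/Em=485/520. Normalize to DMSO and 15 uM tetraoctylammonium bromide.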

[17] = Cell Viability - LYMP1-002 - Assay at 16 hr (AID 948); settings: LYMP1-002 lymphoblastoid cell viability; series mostly up to 92.2 µM;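 note: 0% = DMSO alone and full effect = 92 µM tetraoctylammonium bromide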
How it was run: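 In this qHTS, lymphoblastoid LYMP1-002 cells (human) receive compounds for 16 hr at 37 C. Viability is taken from CellTiter-Glo ATP luminescence, and AC50 derives from standard Hill fits.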

[18] = MultiTox-Fluor Cytotoxicity Assay - LYMP1-003 - Dead Cells (AID 961); settings: LYMP1-003 lymphoblastoid cells, dead-cell protease fluorescence; series mostly up to 92.2 µM; note: nearly all actives have a fitted effect of over 70% in size
How it was run: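 LYMP1-003 lymphoblastoid, 2500 cells/well, 5 hr settle then 16 hr cpd at 37 C; MultiTox-Fluor reagent 60 min RT; Ex/Em 485/520 dead-cell signal; norm. DMSO = 0%, 15 uM tetraoctylammonium bromide = 100%; Hill AC50.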

[19] = qHTS assay for cell viability of HEK293 cells (AID 743288); settings: ATP luminescence (CellTiter-Glo), 18 h; max response: active compounds read low; note: % is set by controls: 0 for no effect and ±100 for the full control effect; nearly all actives have a fitted effect of over 50% in size
How it was run: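 HEK293, 18 h, 37 C, ATP luminescence. Cells at 2,000/well were allowed at least 5 h to settle before dosing; CellTiter-Glo developed 30 min at RT.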

[20] = qHTS assay for cell viability of the p53RE-bla HCT-116 cell line (AID 743292); settings: p53RE-bla HCT-116 viability, ATP luminescence, 16 h; series mostly up to 95 µM; note: % is set by controls: 0 for no effect and ±100 for the full control effect; nearly all actives have a fitted effect of over 55% in size
How it was run: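 Luminescent ATP quantitation (CellTiter-Glo) served as the viability read-out; reagent was added after 16 h compound exposure at 37 C and read after 30 min at room temperature. Cells: p53RE-bla HCT-116, 4,000 per well.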

CCCSC(=O)Cl
inactive: Potency [1] > 92 µM | Potency [2] > 92 µM | Potency [3] > 92 µM | Potency [4] | activity change, negative = cytotoxicity [5] -6.97% | outcome [6] | caspase-3 activation [7] 0.745% | outcome [8] | outcome [9] | outcome [10] | outcome [11] | outcome [12] | outcome [13] | outcome [14] | caspase-3 activation [15] 5.81% | Potency [16] | Potency [17] | Potency [18] | max response [19] -1.07% | Potency [20]

C1CCC2CCCCC2C1 (stereo not given)
inactive: Potency [1] > 92 µM | Potency [2] > 92 µM | Potency [3] > 92 µM | Potency [4] | activity change, negative = cytotoxicity [5] -9.71% | outcome [6] | caspase-3 activation [7] 1.3% | outcome [8] | outcome [9] | outcome [10] | outcome [11] | outcome [12] | outcome [13] | outcome [14] | caspase-3 activation [15] -7.58% | Potency [16] | Potency [17] | Potency [18] | max response [19] 0.933% | Potency [20]

Cc1cccc([N+](=O)[O-])c1
inactive: Potency [1] > 92 µM | Potency [2] > 92 µM | Potency [3] > 92 µM | Potency [4] | activity change, negative = cytotoxicity [5] -7.28% | outcome [6] | caspase-3 activation [7] -1.23% | outcome [8] | outcome [9] | outcome [10] | outcome [11] | outcome [12] | outcome [13] | outcome [14] | caspase-3 activation [15] 5.52% | Potency [16] | Potency [17] | Potency [18] | max response [19] -6% and -15.6% | Potency [20]

Cc1ccc(O)c(C)c1
inactive: Potency [1] > 92 µM | Potency [2] > 92 µM | Potency [3] > 92 µM | Potency [4] | activity change, negative = cytotoxicity [5] -11.8% [at 91.7 µM] | outcome [6] | caspase-3 activation [7] 2.67% | outcome [8] | outcome [9] | outcome [10] | outcome [11] | outcome [12] | outcome [13] | outcome [14] | caspase-3 activation [15] -3.58% [at 91.7 µM] | Potency [16] | Potency [17] | Potency [18] | max response [19] -1.16% and -6.96% and -11.5% | Potency [20]

CN=C=S
inactive: Potency [1] > 92 µM | Potency [2] > 92 µM | Potency [3] > 92 µM | Potency [4] | activity change, negative = cytotoxicity [5] -2.52% | outcome [6] | caspase-3 activation [7] -1.9% | outcome [8] | outcome [9] | outcome [10] | outcome [11] | outcome [12] | outcome [13] | outcome [14] | caspase-3 activation [15] -3.52% | Potency [16] | Potency [17] | Potency [18] | max response [19] -4.04% and -6.57% | Potency [20]

C=CCOC(=O)c1ccccc1N
inactive: Potency [1] > 92 µM | Potency [2] > 92 µM | Potency [3] > 92 µM | Potency [4] | activity change, negative = cytotoxicity [5] -5.75% [at 91.7 µM] | outcome [6] | caspase-3 activation [7] 0.746% | outcome [8] | outcome [9] | outcome [10] | outcome [11] | outcome [12] | outcome [13] | outcome [14] | caspase-3 activation [15] 0.151% [at 91.7 µM] | Potency [16] | Potency [17] | Potency [18] | max response [19] 8.68% | Potency [20]

Nc1ccccc1Cl
inactive: Potency [1] > 92 µM | Potency [2] > 92 µM | Potency [3] > 92 µM | Potency [4] | activity change, negative = cytotoxicity [5] 6.03% | outcome [6] | caspase-3 activation [7] -0.675% | outcome [8] | outcome [9] | outcome [10] | outcome [11] | outcome [12] | outcome [13] | outcome [14] | caspase-3 activation [15] 2.73% | Potency [16] | Potency [17] | Potency [18] | max response [19] -8.45% | Potency [20]

[O-][Br+2]([O-])O
inactive: Potency [1] > 92 µM | Potency [2] > 92 µM | Potency [3] > 92 µM | Potency [4] | activity change, negative = cytotoxicity [5] -9.6% and -6.64% | outcome [6] | caspase-3 activation [7] -7.93% and -8.01% | outcome [8] | outcome [9] | outcome [10] | outcome [11] | outcome [12] | outcome [13] | outcome [14] | caspase-3 activation [15] -18.8% and -17.4% | Potency [16] | Potency [17] | Potency [18] | max response [19] -15.7% and 1.39% | Potency [20]

ClCBr
inactive: Potency [1] > 92 µM | Potency [2] > 92 µM | Potency [3] > 92 µM | Potency [4] | activity change, negative = cytotoxicity [5] -6.27% | outcome [6] | caspase-3 activation [7] -0.634% | outcome [8] | outcome [9] | outcome [10] | outcome [11] | outcome [12] | outcome [13] | outcome [14] | caspase-3 activation [15] -5.04% | Potency [16] | Potency [17] | Potency [18] | max response [19] 4.95% | Potency [20]

C=C(Cl)Cl
inactive: Potency [1] > 92 µM | Potency [2] > 92 µM | Potency [3] > 92 µM | Potency [4] | activity change, negative = cytotoxicity [5] -2.22% | outcome [6] | caspase-3 activation [7] 0.59% | outcome [8] | outcome [9] | outcome [10] | outcome [11] | outcome [12] | outcome [13] | outcome [14] | caspase-3 activation [15] 1.42% | Potency [16] | Potency [17] | Potency [18] | max response [19] -0.763% | Potency [20]
